# Results reported in PubChem BioAssay (NCI).
# “And” between values parts separate entries of the source, which are not always exact repeats. Equal values may be shown once. This is part of a sample that, as a whole, favours compounds with a hit. Of some 83,000 tested, about 20% had one in any assay.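 Values shown are percent growth following 48 h exposure of cells in 96-well plates to a single concentration of compound; below 10 was considered active.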 Some compounds were tested as several samples or in several runs, with calls that do not always agree. The source made the active and inactive calls.
# Legend:
# Experiment in all cases: NCI-60 one-dose screen, 48 h (100 = growth as untreated, 0 = no growth, -100 = all killed)
# [1] = test system: HCT-15 colon
# [2] = test system: HT29 colon
# [3] = test system: SNB-75 CNS
# [4] = test system: SNB-19 CNS
# [5] = test system: U251 CNS
# [6] = test system: PC-3 prostate
# [7] = test system: SK-MEL-5 melanoma
# [8] = test system: UACC-62 melanoma
# [9] = test system: LOX IMVI melanoma
# [10] = test system: SK-MEL-28 melanoma; conditions: 10 µM unless noted
# [11] = test system: SK-MEL-2 melanoma
# [12] = test system: EKVX NSCLC
# [13] = test system: SN12C renal
# [14] = test system: UO-31 renal
# [15] = test system: TK-10 renal
# [16] = test system: ACHN renal; conditions: 10 µM unless noted
# [17] = test system: CAKI-1 renal
# [18] = test system: A498 renal; conditions: 10 µM unless noted
# [19] = test system: CCRF-CEM leukemia
# [20] = test system: MOLT-4 leukemia
smiles,measurement,setting,value
Nc1ncnc2c1ncn2C1CC(O)C(CO)O1 (stereo not given),growth,[1]; 10 µM unless noted,107% (inactive) and 111% (inactive)
same,growth,[2]; 10 µM unless noted,109% (inactive) and 115% (inactive)
same,growth,[3]; 10 µM unless noted,89.7% (inactive) and 92.9% (inactive)
same,growth,[4]; 10 µM unless noted,107% (inactive) and 103% (inactive)
same,growth,[5]; 10 µM unless noted,102% (inactive) and 100% (inactive)
same,growth,[6]; 10 µM unless noted,110% (inactive) and 102% (inactive)
same,growth,[7]; 10 µM unless noted,115% (inactive) and 108% (inactive)
same,growth,[8]; 10 µM unless noted,104% (inactive) and 105% (inactive)
same,growth,[9]; 10 µM unless noted,103% (inactive) and 105% (inactive)
same,growth,[10],123% (inactive) and 115% (inactive)
same,growth,[11]; 10 µM unless noted,37.6% (inactive) and 100% (inactive)
same,growth,[12]; 10 µM unless noted,100% (inactive) and 118% (inactive)
same,growth,[13]; 10 µM unless noted,105% (inactive) and 104% (inactive)
same,growth,[14]; 10 µM unless noted,89% (inactive) and 88.8% (inactive)
same,growth,[15]; 10 µM unless noted,113% (inactive) and 109% (inactive)
same,growth,[16],110% (inactive) and 120% (inactive)
same,growth,[17]; 10 µM unless noted,103% (inactive) and 100% (inactive)
same,growth,[18],105% (inactive) and 98.5% (inactive)
same,growth,[19]; 10 µM unless noted,114% (inactive) and 99.2% (inactive)
same,growth,[20]; 10 µM unless noted,114% (inactive) and 92.3% (inactive)
OC1CCC(Oc2cccc3cnc(Nc4ccc5nc[nH]c5c4)nc23)CC1 (stereo not given),growth,[1]; 10 µM unless noted,5.3% (active) and 81% (inactive)
same,growth,[2]; 10 µM unless noted,2.98% (active) and 46% (inactive)
same,growth,[3]; 10 µM unless noted,-22.7% (active) and 37.5% (inactive)
same,growth,[4]; 10 µM unless noted,9.42% (active) and 41.1% (inactive)
same,growth,[5]; 10 µM unless noted,3.2% (active) and 27.7% (inactive)
same,growth,[6]; 10 µM unless noted,3.19% (active) and 35.5% (inactive)
same,growth,[7]; 10 µM unless noted,-6.41% (active) and 47.6% (inactive)
same,growth,[8]; 10 µM unless noted,-4.06% (active) and 46.2% (inactive)
same,growth,[9]; 10 µM unless noted,6.32% (active) and 39.2% (inactive)
same,growth,[10],5.62% (active) and 66.4% (inactive)
same,growth,[11]; 10 µM unless noted,-33.7% (active) and 84.8% (inactive)
same,growth,[12]; 10 µM unless noted,-33.9% (active) and 52.7% (inactive)
same,growth,[13]; 10 µM unless noted,10.2% (inactive) and 38.4% (inactive)
same,growth,[14]; 10 µM unless noted,8.29% (active) and 49.1% (inactive)
same,growth,[15]; 10 µM unless noted,6.96% (active) and 46.2% (inactive)
same,growth,[16],12.8% (inactive) and 41.9% (inactive)
same,growth,[17]; 10 µM unless noted,13.5% (inactive) and 62.8% (inactive)
same,growth,[18],-32.6% (active) and 43.1% (inactive)
same,growth,[19]; 10 µM unless noted,-14.6% (active) and 15.4% (inactive)
CC(C)N=c1cc2n(-c3ccc(Cl)cc3)c3ccccc3nc-2cc1Nc1ccc(Cl)cc1,growth,[1]; 10 µM unless noted,14.9% (inactive) and 21% (inactive) and 6.17% (active)
same,growth,[2]; 10 µM unless noted,0.808% (active) and 6.25% (active) and -28.1% (active)
same,growth,[3]; 10 µM unless noted,68.1% (inactive) and 53.7% (inactive) and 24.1% (inactive)
same,growth,[4]; 10 µM unless noted,49.1% (inactive) and 60.7% (inactive) and 36.4% (inactive)
same,growth,[5]; 10 µM unless noted,13.7% (inactive) and 33.5% (inactive) and 6.42% (active)
same,growth,[6]; 10 µM unless noted,22.2% (inactive) and 29.7% (inactive) and 8.73% (active)
same,growth,[7]; 10 µM unless noted,4.95% (active) and 12% (inactive) and -72.9% (active)
same,growth,[8]; 10 µM unless noted,36% (inactive) and 34.9% (inactive) and 32.9% (inactive)
same,growth,[9]; 10 µM unless noted,-20.7% (active) and -48.6% (active) and -80.9% (active)
same,growth,[10],67.7% (inactive) and 72.8% (inactive) and 57.9% (inactive)
same,growth,[11]; 10 µM unless noted,-32.7% (active) and 0.294% (active) and -36.1% (active)
same,growth,[12]; 10 µM unless noted,39.6% (inactive) and 23% (inactive) and 12.3% (inactive)
same,growth,[13]; 10 µM unless noted,16.9% (inactive) and 25.6% (inactive) and 1.46% (active)
same,growth,[14]; 10 µM unless noted,27.9% (inactive) and -17% (active) and -5.99% (active)
same,growth,[15]; 10 µM unless noted,26.2% (inactive) and 58.6% (inactive) and 5.66% (active)
same,growth,[16],27.2% (inactive) and 30.9% (inactive) and 17.8% (inactive)
same,growth,[17]; 10 µM unless noted,40.5% (inactive) and 22.6% (inactive) and 5.83% (active)
same,growth,[18],74.8% (inactive) and 18.4% (inactive)
same,growth,[19]; 10 µM unless noted,15% (inactive) and 28.5% (inactive) and 1.85% (active)
same,growth,[20]; 10 µM unless noted,6.96% (active) and 15.3% (inactive) and -11.7% (active)
CC1(C)OB(c2ccc(Cn3cc(F)c(=O)[nH]c3=O)cc2)OC1(C)C,growth,[1]; 10 µM,101% (inactive)
same,growth,[1]; 50 µM,68.1% (inactive)
same,growth,[2]; 10 µM,112% (inactive)
same,growth,[2]; 50 µM,24.3% (inactive)
same,growth,[3]; 10 µM,103% (inactive)
same,growth,[3]; 50 µM,38.3% (inactive)
same,growth,[4]; 10 µM,103% (inactive)
same,growth,[4]; 50 µM,70.6% (inactive)
same,growth,[5]; 10 µM,105% (inactive)
same,growth,[5]; 50 µM,82.6% (inactive)
same,growth,[6]; 10 µM,101% (inactive)
same,growth,[6]; 50 µM,55.4% (inactive)
same,growth,[7]; 10 µM,98.4% (inactive)
same,growth,[7]; 50 µM,38.8% (inactive)
same,growth,[8]; 10 µM,89.8% (inactive)
same,growth,[8]; 50 µM,29.1% (inactive)
same,growth,[9]; 10 µM,98.2% (inactive)
same,growth,[9]; 50 µM,52.6% (inactive)
same,growth,[10],99.4% (inactive)
same,growth,[11]; 10 µM,113% (inactive)
same,growth,[11]; 50 µM,41.5% (inactive)
same,growth,[12]; 10 µM,106% (inactive)
same,growth,[12]; 50 µM,72.1% (inactive)
same,growth,[13]; 10 µM,102% (inactive)
same,growth,[13]; 50 µM,80.8% (inactive)
same,growth,[14]; 10 µM,87.3% (inactive)
same,growth,[14]; 50 µM,72.8% (inactive)
same,growth,[15]; 10 µM,102% (inactive)
same,growth,[15]; 50 µM,79.3% (inactive)
same,growth,[17]; 10 µM,85.7% (inactive)
same,growth,[17]; 50 µM,75.1% (inactive)
same,growth,[18],25.6% [50 µM] (inactive)
same,growth,[19]; 10 µM,112% (inactive)
same,growth,[19]; 50 µM,37.7% (inactive)
same,growth,[20]; 10 µM,99.3% (inactive)
same,growth,[20]; 50 µM,54.7% (inactive)
